From PubChem BioAssay (NCATS)
Results filed as inconclusive are left out. Where a call stands in place of a potency, no number is given. Activity calls are given as the source filed them. The call rests on the fitted dose curve; in most records, active means well fitted curve in the direction sought with a large enough effect; inconclusive means small, poorly fitted or top-dose-only effect, or another doubt; inactive means no such curve, though single readings can be large; an effect the other way counts as inactive or inconclusive.

Tests used:
[1] = target: Luciferin 4-monooxygenase (Photinus pyralis) (UniProt P08659); assay: Biochemical firefly luciferase enzyme assay for NPC (AID 624030); further: nearly all actives have a fitted effect of over 70% in size
Sequence of Luciferin 4-monooxygenase (Photinus pyralis) (P08659 whole entry, looked up): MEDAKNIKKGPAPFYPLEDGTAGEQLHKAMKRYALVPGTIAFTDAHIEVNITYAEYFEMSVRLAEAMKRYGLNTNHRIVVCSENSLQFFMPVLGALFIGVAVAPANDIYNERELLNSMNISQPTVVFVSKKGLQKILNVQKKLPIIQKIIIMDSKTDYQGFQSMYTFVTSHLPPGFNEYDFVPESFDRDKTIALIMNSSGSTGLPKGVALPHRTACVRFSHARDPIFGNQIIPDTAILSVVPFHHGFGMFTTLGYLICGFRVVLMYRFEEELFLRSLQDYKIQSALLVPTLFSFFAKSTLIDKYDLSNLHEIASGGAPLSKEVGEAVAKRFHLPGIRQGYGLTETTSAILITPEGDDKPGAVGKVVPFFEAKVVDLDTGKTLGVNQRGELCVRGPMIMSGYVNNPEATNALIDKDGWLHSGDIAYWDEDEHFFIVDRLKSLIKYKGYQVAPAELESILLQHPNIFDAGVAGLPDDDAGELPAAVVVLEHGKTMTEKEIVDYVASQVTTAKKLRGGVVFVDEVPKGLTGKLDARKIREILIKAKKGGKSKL
Procedure, shortened: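 Direct inhibition of firefly luciferase enzyme (10 nM final, 50 mM Tris Acetate) assessed by luminescence within 5 minutes. Percent activity scaled between DMSO and PTC124 positive control, with concentration-effect curves classified by fit quality and response.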

[2] = target: Voltage-gated inwardly rectifying potassium channel KCNH2 (Homo sapiens) (UniProt Q12809); assay: qHTS Assay for Small Molecule Inhibitors of the Human hERG Channel Activity (AID 588834);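 further: lower thallium flux fluorescence means stronger hERG block; nearly all actives have a fitted effect of over 50% in size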
Sequence of Voltage-gated inwardly rectifying potassium channel KCNH2 (Homo sapiens) (Q12809 whole entry, looked up): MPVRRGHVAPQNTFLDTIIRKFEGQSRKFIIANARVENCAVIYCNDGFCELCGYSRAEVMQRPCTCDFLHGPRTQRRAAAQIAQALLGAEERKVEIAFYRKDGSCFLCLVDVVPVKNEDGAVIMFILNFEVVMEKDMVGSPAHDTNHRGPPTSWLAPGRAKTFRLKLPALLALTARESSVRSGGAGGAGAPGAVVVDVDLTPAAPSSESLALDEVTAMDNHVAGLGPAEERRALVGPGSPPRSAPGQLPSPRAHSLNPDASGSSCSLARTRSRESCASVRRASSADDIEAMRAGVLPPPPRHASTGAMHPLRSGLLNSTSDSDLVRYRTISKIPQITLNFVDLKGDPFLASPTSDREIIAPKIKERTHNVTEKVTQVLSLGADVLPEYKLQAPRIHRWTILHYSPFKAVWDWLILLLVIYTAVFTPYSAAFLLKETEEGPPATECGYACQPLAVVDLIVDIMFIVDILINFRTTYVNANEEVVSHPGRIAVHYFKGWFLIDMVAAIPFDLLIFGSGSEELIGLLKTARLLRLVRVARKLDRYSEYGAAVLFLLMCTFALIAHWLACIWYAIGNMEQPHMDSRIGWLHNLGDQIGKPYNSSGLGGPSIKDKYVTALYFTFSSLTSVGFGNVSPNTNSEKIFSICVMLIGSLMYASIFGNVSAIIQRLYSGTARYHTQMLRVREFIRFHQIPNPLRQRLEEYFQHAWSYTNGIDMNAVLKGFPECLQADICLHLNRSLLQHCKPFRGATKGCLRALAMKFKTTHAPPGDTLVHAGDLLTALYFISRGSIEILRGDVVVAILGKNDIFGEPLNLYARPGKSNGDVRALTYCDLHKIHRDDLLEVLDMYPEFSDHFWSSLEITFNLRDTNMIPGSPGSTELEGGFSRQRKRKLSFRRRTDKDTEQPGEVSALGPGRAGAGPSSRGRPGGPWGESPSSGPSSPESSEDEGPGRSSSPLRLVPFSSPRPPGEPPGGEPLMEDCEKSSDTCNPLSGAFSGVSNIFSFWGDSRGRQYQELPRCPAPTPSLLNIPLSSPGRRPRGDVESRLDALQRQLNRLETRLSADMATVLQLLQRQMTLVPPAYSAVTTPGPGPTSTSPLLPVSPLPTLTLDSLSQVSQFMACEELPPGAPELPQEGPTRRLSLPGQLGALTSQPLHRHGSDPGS
Procedure, shortened: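 Thallium serves as surrogate for K+ influx through BacMam-delivered hERG in U2OS cells. Compounds are added for about 10 minutes after dye loading; stimulation buffer then starts flux, monitored kinetically on FDSS.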

[3] = S16 Schwann cell viability assay (CellTiter-Glo assay) (AID 624031); further: nearly all actives have a fitted effect of over 70% in size
Procedure, shortened: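 Luminescent ATP read-out (CellTiter-Glo) after 24 h compound exposure of native S16 rat Schwann cells at 37 °C. Signals were normalized between cell-free wells and DMSO-treated cells, set as 0% activity.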
Potency means the concentration at half of the fitted maximal effect.

Cn1cc(S(C)=O)c(=O)c2ccc(F)cc21 (stereo not given)
Potency [1]: inactive

CC(C)(C)C(=O)OCOC(=O)C1N2C(=O)CC2S(=O)(=O)C1(C)C (stereo not given)
Potency [1]: inactive

CCCCCCCCCCCCCCCC[N+](C)(C)Cc1ccccc1
Potency [2]: 22.4 µM (active)
Potency [1]: inactive
Potency [3]: 16.1 µM (active)

COc1cc(NS(=O)(=O)c2ccc(N)cc2)nc(C)n1
Potency [1]: inactive

O=C(OCC(COC(=O)c1cccnc1)(COC(=O)c1cccnc1)COC(=O)c1cccnc1)c1cccnc1
Potency [1]: inactive

CN1CCC(=C2c3ccccc3CCc3cccnc32)CC1
Potency [1]: inactive

CC(C(=O)O)c1ccc(/C=C2\CCCCC2=O)cc1 (stereo not given)
Potency [1]: 16.1 µM (active)

O=C(NN1CCCC1)NS(=O)(=O)c1ccc(Cl)cc1
Potency [1]: inactive

CCCCCC[C@@H](CCC)C(=O)O
Potency [1]: inactive

CCOC(=O)c1ccc(OCCN2C[C@H](O)[C@@H](O)[C@H](O)[C@H]2CO)cc1
Potency [1]: inactive

OC(CCCN1CCCCC1)(c1ccccc1)c1ccccc1
Potency [1]: inactive

Cc1cccc(C)c1NC(=O)c1cc(S(N)(=O)=O)c(Cl)cc1O
Potency [1]: inactive

CC[N+](CC)(CC)CCOC(=O)C(C1CCCC1)C1CCCC1
Potency [1]: inactive

CCCCCC(=O)O[C@]1(C(C)=O)CC[C@H]2[C@@H]3CCC4=CC(=O)CC[C@]4(C)[C@H]3CC[C@@]21C
Potency [1]: inactive

O=C1CC[C@H](C(=O)N2CCCCC2)N1
Potency [1]: inactive

COc1ccccc1OCC1CNC(=O)O1 (stereo not given)
Potency [1]: inactive

O=[N+]([O-])c1nccn1CO[C@@H](CO)[C@H](O)CO
Potency [1]: inactive

CCOC(=O)[C@H](CCc1ccccc1)N[C@@H](C)C(=O)N(CC(=O)O)C1Cc2ccccc2C1
Potency [1]: inactive
